HT1080-NT tox = qHTS for induction of synthetic lethality in tumor cells producing 2HG: qHTS for the HT-1080-NT fibrosarcoma cell line | HT-1080-NT fibrosarcoma viability, CellTiter-Glo ATP luminescence, 48 h | Potency, µM (highest dose often 46.1 µM), without a hit: at the highest dose activity, negative = less viability, actives largely listed as cytotoxic | 360,000 compounds, 1.6% hits;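 further: NT is the 2HG producing partner of a matched IDH1 knockdown line; potency means the concentration at half of the fitted maximal effect; 0% = DMSO-treated cells and -100% = media-only wells without cells; nearly all actives have a fitted effect of over 55% in size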
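Viability by CellTiter-Glo luminescence after 48 h compound exposure at 37C of HT-1080-NT cells (750/well, RPMI, 5% FBS). % activity scaled between DMSO wells and medium-only wells, then curve-fitted and categorized by curve class.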
TDP1 cell noCPT = qHTS for Inhibitors of human tyrosyl-DNA phosphodiesterase 1 (TDP1): qHTS in cells in absence of CPT | DT40 Tdp1-/- hTDP1 cells, no CPT, ATP luminescence, 48 h | Potency, µM (doses to about 46.2 µM), for the others: at the highest dose activity change, negative = growth inhibition, hits mostly inhibitors | 420,000 compounds, 15% hits | AID 686978, 2013; further: potency means the concentration at half of the fitted maximal effect; nearly all actives have a fitted effect of over 55% in size
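Cells were dispensed at 400 per well, compounds added by pin tool, plates incubated ≥48 hr at 37 °C, then CellTiter-Glo added for 30 min at room temperature before luminescence reading. Line: DT40 Tdp1-/- complemented with hTDP1; camptothecin omitted.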
HT1080 IDH1KD tx = qHTS for induction of synthetic lethality in tumor cells producing 2HG: qHTS for the HT-1080-IDH1KD cell line | HT-1080 IDH1 knockdown viability, ATP luminescence, 48 h | Potency, µM (doses to about 46.1 µM), for inactives: top-dose activity, negative = toxicity, most hits filed as cytotoxic | 360,000 compounds, 2% hits | AID 686971, 2013;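 further: potency means the concentration at half of the fitted maximal effect; 0% = DMSO wells and -100% = cell-free medium wells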
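Luminescent ATP read-out (CellTiter-Glo, 10 min at room temperature) after 48 h compound exposure at 37 °C gave viability of IDH1-knockdown HT-1080 cells. Activity was normalised to DMSO and cell-free wells, then fitted as concentration-response curves.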
ALOX12 inh = Primary qHTS assay for inhibitors of human arachidonate 12S-lipoxygenase (ALOX12): Round 2. Polyunsaturated fatty acid lipoxygenase ALOX12 (Homo sapiens), P18054. purified 12hLO, xylenol orange hydroperoxide absorbance. Potency, µM (top dose mostly 108 µM), for the others: at the top dose activity change, negative = inhibition, most hits filed as inhibitors. 580,000 compounds, 1.1% hits; further: potency means the concentration at half of the fitted maximal effect
Target sequence (P18054 whole entry, looked up): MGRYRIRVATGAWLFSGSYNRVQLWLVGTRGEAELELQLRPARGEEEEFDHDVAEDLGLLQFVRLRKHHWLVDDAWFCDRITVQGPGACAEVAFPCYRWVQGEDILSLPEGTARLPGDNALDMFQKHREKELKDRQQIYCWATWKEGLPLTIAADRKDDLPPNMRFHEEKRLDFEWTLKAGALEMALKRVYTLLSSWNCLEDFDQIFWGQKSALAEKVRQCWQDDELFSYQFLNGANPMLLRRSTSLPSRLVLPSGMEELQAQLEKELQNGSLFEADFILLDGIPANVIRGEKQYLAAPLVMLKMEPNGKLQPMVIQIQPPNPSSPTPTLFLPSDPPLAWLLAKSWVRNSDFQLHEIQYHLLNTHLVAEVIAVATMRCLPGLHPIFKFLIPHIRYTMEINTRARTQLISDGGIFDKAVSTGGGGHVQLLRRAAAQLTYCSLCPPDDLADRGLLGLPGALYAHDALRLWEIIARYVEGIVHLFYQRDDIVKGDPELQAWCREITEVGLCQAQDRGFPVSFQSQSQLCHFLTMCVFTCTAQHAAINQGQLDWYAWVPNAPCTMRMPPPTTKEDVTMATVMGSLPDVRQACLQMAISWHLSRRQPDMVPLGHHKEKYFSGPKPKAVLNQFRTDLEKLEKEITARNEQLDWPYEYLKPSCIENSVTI
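Purified human 12hLO (150 nM final) in 25 mM Hepes, 0.01% Triton X-100, pH 7.0 was preincubated 15 min at room temperature with compound. Then 40 uM arachidonic acid was added, 30 min. Hydroperoxide was read by Fe-XO absorbance ratio 573/405 nm.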
IL-1B inflam inh = qHTS for Inhibitors of Inflammasome Signaling: IL-1-beta AlphaLISA Primary Screen; 360,000 compounds, 4.7% hits; THP-1 LPS/ATP IL-1B secretion, AlphaLISA, 16 h; active compounds read low; AID 743279, 2014; activity change, % at 57.5 µM; in the data active means activity change below about -50%; inconclusive means mostly about -30% to -49%
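Secreted IL-1B measured by AlphaLISA bead assay after 16 h compound exposure of THP-1 cells; compounds (final up to 57.5 uM) added 1 h before LPS (250 ng/mL) and ATP (1.25 mM) stimulation; lower signal means less secretion.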
TDP1 cell CPT = qHTS for Inhibitors of human tyrosyl-DNA phosphodiesterase 1 (TDP1): qHTS in cells in presence of CPT. chicken DT40 Tdp1-/-;hTDP1 cells + 20 nM CPT, ATP luminescence, 48 h. Potency, µM (top dose mostly 46.2 µM), for the others: at the top dose activity change, negative = growth inhibition, actives largely listed as inhibitors. 420,000 compounds, 12% hits. AID 686979, 2013; further: potency means the concentration at half of the fitted maximal effect; nearly all actives have a fitted effect of over 55% in size
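Chicken DT40 Tdp1-/- cells complemented with human TDP1, 400 cells/well, exposed to compounds plus 20 nM camptothecin for at least 48 h at 37 C; viability read as ATP content by CellTiter-Glo luminescence.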
The depositor's hits bear a star; u = inconclusive; x = not tested or not shown; [ ] = remark or other dose. This excerpt belongs to a sample that is enriched for hits. Unless noted, the call rests on the fitted dose curve; in most records, active means well fitted curve in the direction sought with a large enough effect; inconclusive means small, poorly fitted or top-dose-only effect, or another doubt; inactive means no such curve, though single readings can be large; an effect the other way counts as inactive or inconclusive. Unless noted, on the % scale 0 is the no-effect control and ±100 the full control effect.

SMILES | HT1080-NT tox | TDP1 cell noCPT | HT1080 IDH1KD tx | ALOX12 inh | IL-1B inflam inh | TDP1 cell CPT
COc1ccccc1-c1noc(-c2ccc(N3CCC(C)CC3)c([N+](=O)[O-])c2)n1 | x | 13µM* | x | -4% | x | u
O=C1CCNCCCC(CO)CCN1 (stereo not given) | x | x | x | 12% | x | x
CCn1c2ccccc2c2cc(/C=N/NC(=O)c3ccc(O)cc3)ccc21 | u | 26µM* | u | -2% | -14 | 23µM*
COCCNc1oc(-c2cccs2)nc1S(=O)(=O)c1ccc(Cl)cc1 | x | x | x | -13% | x | x
COc1cc(OC)cc(C(=O)NCCCCc2ccccc2)c1 | -20% | 13µM* | -9% | -47% | 10 | u
O=S(=O)(NC(c1ccccc1)c1cccs1)c1ccccc1 (stereo not given) | x | x | x | 5% | x | x
CCCc1nc2n(n1)C1(CCCCC1)[C@@H]1CCCC[C@@H]1N2C(=O)CC | x | x | x | 27% | x | x
CN(C)c1cccc(C(=O)Nc2ccc(-c3ccccc3)cc2)c1 | x | x | x | -4% | x | x
CCOC(=O)C1=C(C)NC2=C(C(=O)C(C(=O)OCC)C(c3ccco3)C2)C1c1ccccc1C (stereo not given) | x | 22µM* | x | x | x | 20µM*
CC(=O)c1cccc(Nc2nc(-c3cccnc3)cs2)c1 | -22% | u | u | -14% | -88* | u
COc1ccc(NC(=O)Nc2nnc(-c3ccncc3)s2)cc1 | -3% | 23µM* | -3% | -18% | -90* | 23µM*
CCCc1cc(=O)oc2c(C)c(OCC(=O)c3ccc(N4CCCC4)cc3)ccc12 | 12% | 18µM* | 7% | -5% | 6 | u
O=C(c1ccccc1OCC1CCCN(Cc2nccs2)C1)N1CCCCC1 (stereo not given) | x | x | x | 7% | x | x
COc1ncccc1-c1cc(-c2ccncc2)c2cncn2c1 | x | x | x | 53%[176 µM] | x | x
Cc1ccc(C)c(N2CCN(C(=O)C3CCN(c4nc(C)cc(C)n4)CC3)CC2)c1 | u | 12µM* | u | -12% | -8 | 15µM*
Cn1c(=O)c2c(nc(CN3CCN(CCO)CC3)n2CCCO)n(C)c1=O | x | x | x | -12% | x | x
COc1ccc2ccc(OC)c(/C=N/NC(=O)c3cc4ccccc4o3)c2c1 | u | 18µM* | u | 4% | -4 | u
CC(C)(C)/C(COc1ccccc1[N+](=O)[O-])=N/O | 7% | -3% | 6% | -30% | 0 | u
COc1cc(/C=C/C(=O)Nc2ccc(S(=O)(=O)Nc3onc(C)c3C)cc2)cc(OC)c1OC | 2% | -2% | 5% | 195% | -12 | 9%
Cc1ccc(Cl)cc1NC(=O)N[C@H](C)C(=O)O | x | x | x | -24% | x | x
Cc1ccc(C)c(CN2C(=O)c3ccccc3S(=O)c3ccc(C(=O)N4CCN(c5ccccc5F)CC4)cc32)c1 (stereo not given) | x | 1.8µM* | x | u | x | 5.8µM*
COC(=O)c1c(N2C(=O)[C@H]3[C@@H](C2=O)[C@]2(C(=O)Nc4c2ccc(C)c4C)N2CCC[C@@H]32)sc(C)c1C | -18% | 16µM* | -21% | -22% | -10 | 18µM*
CCOc1ccc(-n2nnnc2CNS(=O)(=O)CC)cc1 | x | x | x | -3% | x | x
Clc1ccc(N/N=C/c2ccncc2)cc1Cl | -24% | u | u | u | -20 | -22%
NC(c1ccccc1)c1csc(Nc2ccc(C(F)(F)F)cn2)n1 (stereo not given) | u | 13µM* | u | u | u | u
SMILES | HT1080-NT tox | TDP1 cell noCPT | HT1080 IDH1KD tx | ALOX12 inh | IL-1B inflam inh | TDP1 cell CPT
CC1CCC(NC(=O)CCc2cn(Cc3ccccc3Cl)c3ccccc23)CC1 (stereo not given) | x | u | x | -28% | x | u
Cc1ccc(-c2ccc3nnc(CNC(=O)CNC(=O)c4ccccc4)n3n2)cc1 | x | x | x | 3% | x | x
O=C(c1ccc(CSc2nc3ccncc3n2Cc2cccc(F)c2)cc1)N1CCCCC1 | x | 21µM* | x | -29% | x | u
CCn1cc(S(=O)(=O)N2C[C@@H](Oc3cccnc3)C[C@H]2C(=O)NCCOC)cn1 | x | x | x | 42% | x | x
CC(NC(=O)COc1ccccc1)C(=O)N1CCN(c2ccccn2)CC1 (stereo not given) | x | x | x | -10% | x | x
CN(CCOc1ccc(Cl)cc1)C(=O)c1cccc(S(=O)(=O)N2CCN(Cc3ccccc3)CC2)c1 | u | 21µM* | u | 0% | u | 15µM*
CCCCc1nnc(NC(=O)CCS(=O)(=O)c2ccc(Cl)cc2)s1 | -4%[9.24 µM] | 7.3µM* | 5% | 0% | 29 | 6.5µM*
O=[N+]([O-])c1cc(S(=O)(=O)NCCN2CCOCC2)ccc1Sc1nnnn1-c1ccccc1 | u | 6.5µM* | u | 7% | -100* | 5.8µM*
CCOC(=O)c1cc(-c2ccc(F)cc2)n(CCC(=O)NC2CCCCC2)c1C | x | 15µM* | x | -25% | x | 15µM*
Cc1ccc(C(=O)N2CCCN(c3cc(-c4ccc(Cl)cc4)[nH]n3)CC2)cc1C | x | x | x | -8% | x | x
COc1ccc(C(=O)Nc2ccc(S(=O)(=O)N(C)c3ccccc3)cc2)cc1 | -17% | 16µM* | u | 226% | -65* | -25%
